# Bioassay records as filed in PubChem.
# The list is not random: actives were taken first. Their share in the collection is about 9.9%.
# KB-V1 MDR tox: kills drug-selected multidrug resistant KB-V1 cells; KB-V1 MDR cells viability, CellTiter-Glo, 72 h; Potency, µM (series often up to 46.1 µM), actives largely listed as cytotoxic; hit rate 3.4% among 400,000; AID 1347076; also: potency is read from the fitted curve at half-maximal effect; % is scaled to controls: 0 for no effect and ±100 for the full control effect; nearly all actives have a fitted effect of over 60% in size
#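 Compound-treated KB-V1 multidrug-resistant cells, 72 h, 37 degrees C; viability by CellTiter-Glo. Fitted qHTS curves give the values.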
# IL-1B inflam inh: inhibitors of inflammasome signaling (IL-1 beta secretion) | hit rate 4.7% among 360,000 | activity change, % at 57.5 µM | THP-1 LPS/ATP IL-1B secretion, AlphaLISA, 16 h; stronger effect = lower value | AID 743279; in the data active = activity change below about -50%; inconclusive = mostly about -30% to -49%; also: % is scaled to controls: 0 for no effect and ±100 for the full control effect
#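 Secreted IL-1B measured by AlphaLISA bead assay after 16 h compound exposure of THP-1 cells; compounds (final up to 57.5 uM) added 1 h before LPS (250 ng/mL) and ATP (1.25 mM) stimulation; lower signal means less secretion.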
# SW480 rereplic: inducers of DNA re-replication in SW480 colon cancer cells; SW480 DNA re-replication, Hoechst DNA content imaging, 48 h; Potency, µM (top dose mostly 46.1 µM), for inactives: at the highest dose re-replication activation, hits mostly activators; hit rate 1.8% among 340,000; AID 624297; also: potency is read from the fitted curve at half-maximal effect; % of control where 0% means no effect; nearly all actives have a fitted effect of over 55% in size
#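 Cells (250 per well) received 23 nL compound or DMSO by pin tool and were kept 48 hr at 37 C, 5% CO2. Nuclei were then stained with Hoechst for 40 min and scanned for DNA content.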
# MCF10A rereplic: induces DNA re-replication in MCF 10a normal breast cells; MCF 10A DNA re-replication, Hoechst nuclear intensity, 48 h; Potency, µM (titrated, usually from 46.1 µM), for inactives: at the top dose activity, positive = re-replication, actives largely listed as activators; hit rate 2.9% among 350,000; AID 624296; also: potency is read from the fitted curve at half-maximal effect; % of control where 0% means no effect; nearly all actives have a fitted effect of over 50% in size
# KB-3-1 cytotox: KB-3-1 parental cell cytotoxicity. hit rate 1.4% among 400,000. AID 1347075. Potency, µM (series often up to 46.1 µM), most hits filed as cytotoxic. KB-3-1 viability, CellTiter-Glo ATP luminescence, 72 h; also: potency is read from the fitted curve at half-maximal effect; % is scaled to controls: 0 for no effect and ±100 for the full control effect; nearly all actives have a fitted effect of over 60% in size
#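 Viability of parental KB-3-1 cells, measured by CellTiter-Glo luminescence, followed a 72 h incubation at 37 °C with pinned compounds in phenol-red-free DMEM containing 10% FBS.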
# * hit, by the source's call; i = inactive; ? = inconclusive; nt = no result given; ! = not active in a repeat; [ ] = dose if it differs, or a comment. Unless noted, calls follow the shape of the dose curve; as a rule, active = well fitted curve in the direction sought with a large enough effect; inconclusive = small, poorly fitted or top-dose-only effect, or another doubt; inactive = no such curve, though single readings can be large; an effect the other way counts as inactive or inconclusive.
SMILES,KB-V1 MDR tox,IL-1B inflam inh,SW480 rereplic,MCF10A rereplic,KB-3-1 cytotox
CCCc1nc(SCC(=O)Nc2nc3c(s2)CCCC3)c2ccccc2n1,i,-23.6,7.8%,16.4µM*,i
CC(C)C[C@@H]1CN(CCCC[C@H]2CNC(=O)C(=O)N2CCC2CCCCC2)C(=O)C(=O)N1Cc1ccccc1,i,?,nt,nt,i
CCSC1=C(C#N)C(c2cccs2)C(C(=O)OC)=C(C)N1 (stereo not given),20.6µM*,-6.9,10.9%,12.4%,i
CCC(C)Sc1cccc(-c2nc3ccc(C)cn3c2NC2CCCCC2)c1 (stereo not given),?,-77.5*!,-27.6%[9.22 µM],?,i
O=C(NCCN1CCCC1)C(c1ccccc1)c1ccccc1,i,-25.2,?,23.1µM*,i
C[C@H]1C[C@@H]2[C@H]3CCC4=CC(=O)C=C[C@@]4(C)[C@@]3(Cl)[C@@H](O)C[C@]2(C)[C@]1(OC(=O)c1ccco1)C(=O)CCl,nt,nt,-1.1%[20.6 µM],2.8%[20.6 µM],nt
O=c1[nH]c(CN2CCN(c3ccc(O)cc3)CC2)nc2scc(-c3ccc(Cl)cc3)c12,i,0.0,3.66µM*,?,?
O=C(CN1CCN(c2ccc(Cl)cc2)CC1)Nc1ccc(F)cc1,20.6µM*,-8.2,-1.2%,1.5%,?
Cc1ccc(S(=O)(=O)N2CCC(C(=O)Nc3ccc(S(=O)(=O)N4CCOCC4)cc3)CC2)cc1,16.4µM*,19.3,2.9%,6.4%,23.1µM*
CCn1c(/C=C/c2ccc(F)cc2)nc2ccccc2c1=O,i,nt,?,1.9%,?
CSc1ccc(/C=C/C(=O)Nc2ccccc2)cc1,i,-19.7,-3.1%,1.2%,i
CCCCNC(=S)N(CCO)Cc1cc2cc3c(cc2[nH]c1=O)OCCO3,i,-14.6,10.4%,?,i
O=C(NCC1CCCO1)C(=O)NCC(c1ccco1)N1CCN(c2ccccc2)CC1 (stereo not given),20.6µM*,2.8,?,-0.5%,i
CC(C)(C)c1cc(C(=O)CCN2CCOCC2)cc(C(C)(C)C)c1O,?,-100.6*,14.9%,?,i
CN(c1ccccc1)S(=O)(=O)c1cc(C(=O)N2CCN(c3ccccn3)CC2)ccc1Cl,23.1µM*,?,-3.9%,7.4%,?
CSc1ccccc1-c1nnc(NC(=O)Cc2ccccc2)o1,i,-19.0,-32.8%,-0.4%,i
CCc1ccc(CN2CCC(n3nccc3NC(=O)c3ccccc3Cl)CC2)cc1,18.4µM*,-50.3*,2.1%,?,i
CC(C)(C)NCC(O)(c1ccc(Cl)cc1)c1ccc(Cl)cc1,?,0.0,?,4.1%,i
O=C1CC(c2ccccc2)=Nc2ccc(Br)cc2N1,14.6µM*,-7.3,?,3.7%,?
O=C1c2ccccc2N[C@@H]2C=CC[C@@H]2N1O,i,21.0,25.9µM*,-3.5%,i
COc1cc2c(cc1OC)C(C)N(C(=O)c1ccc(Br)o1)CC2 (stereo not given),13µM*,-16.3,20.4%,17.3%,20.6µM*
Cc1oc(S(=O)(=O)N2CCCCC2)cc1NC(=O)Nc1ccc(Cl)cc1,?,26.0,-22.5%,0.4%,i
C[C@@H]1ON(C)[C@H]2C[C@H]3c4[nH]c5ccccc5c4CCN3C[C@@H]12,i,23.8,nt,nt,i
COc1cc(OC)cc(-c2nnc(NC(=O)CCS(=O)(=O)c3ccc(C)cc3)o2)c1,i,-3.1,?,4.61µM*,i
CCCCN(C=O)c1c(CC)nc2c(OCCOc3ccccc3)cccn12,i,-18.3,nt,nt,i
SMILES,KB-V1 MDR tox,IL-1B inflam inh,SW480 rereplic,MCF10A rereplic,KB-3-1 cytotox
CCCCCCCCCCCCCCCC(=O)NCCc1c[nH]c2ccccc12,i,22.7,6.1%,?,i
COc1ccc(NCc2cc3cc(OC)ccc3[nH]c2=O)cc1,18.4µM*,-11.1,25.9%,-6.7%,i
CC(C)COc1ccc(C(=O)Nc2scc(-c3ccc(Cl)cc3Cl)c2C(N)=O)cc1,3.66µM*,-2.7,5.0%,?,3.26µM*
Cc1ccccc1NC(=O)/C=C/c1cccs1,?,-25.3,-13.3%,-3.0%,i
O=C(c1ccc(Sc2cccc(Cl)c2)c([N+](=O)[O-])c1)N1CCN(c2ccccn2)CC1,?,-123.9*,?,1.7%,i
COc1ccc(OC)c(C(=O)/C=C/c2ccccc2C(F)(F)F)c1,?,-109.6*,?,?,?
O=C(Nc1ccc2oc(-c3ccccc3)nc2c1)c1ccco1,23.1µM*,5.9,-1.6%,16.4%,i
CSCC[C@H](NC(=O)Nc1ccc(S(N)(=O)=O)cc1)C(=O)O,i,2.7,-4.2%,1.0%,i
CCCC1=Nc2cc(C(=O)N3CCC(C)CC3)ccc2Sc2ccc(C)cc21,i,nt,nt,nt,i
C/C(=N\NC(=O)c1cc(-c2ccncc2)nc2ccccc12)c1ccc(N2CCOCC2)cc1,i,12.3,-22.1%,5.8µM*,i
NNC(=O)/C(=C\c1ccc(Br)cc1)NC(=O)c1cccs1,i,-9.0,-4.6%,-5.9%,i
CN(C)c1ccc(C(CNC(=O)c2ccco2)N2CCCC2)cc1 (stereo not given),?,-8.5,0.7%,5.3%,i
Cc1nn(-c2ccccc2)c(C)c1C(=O)OCC(=O)Nc1ccccc1,10.3µM*,-12.8,-1.4%,-0.8%,i
CN(C)c1cccc(C(=O)NCCCSc2ccccc2)c1,i,-15.6,2.0%,-2.3%,i
O=C(O)c1ccccc1C(=O)N1CCN(c2cccc(Cl)c2)CC1,i,-8.1,-0.5%,-0.6%,i
Cc1ccccc1OCC(=O)NCC(=O)N/N=C/c1ccc(Br)o1,?,5.8,?,12.0%,?
CC(C)CC(=O)/C(=C\c1ccc(Cl)cc1Cl)n1cncn1,i,-104.0*,6.51µM*,4.61µM*,?
CCCCNC(=O)c1cc2nc(-c3ccc(OC)cc3)cc(C(F)(F)F)n2n1,i,-5.9,nt,nt,i
CCSc1nnc(NC(=O)c2csc3c2CCCC3)s1,i,5.7,14.6µM*,?,i
CC(Nc1ccc2c(c1)OCCO2)C(=O)N1c2ccccc2CC1C (stereo not given),?,7.7,29.3%,-1.1%,i
CC1CCN(CCCCOc2ccccc2-c2ccccc2)CC1,?,-104.5*,?,?,?
O=C(CN1C(=O)CC(c2ccccc2)Sc2ccccc21)Nc1cccc(Cl)c1 (stereo not given),20.6µM*,nt,nt,nt,?
CC(=O)Nc1ccc2c(c1)Cc1ccc(Cl)cc1-2,?,5.3,?,7.0%,?
COCCn1c(=NC(=O)C2COc3ccccc3O2)sc2cc(S(N)(=O)=O)ccc21 (stereo not given),i,-7.9,0.7%,?,i
Fc1cccc(NC(=S)NCc2ccc(Cl)cc2)c1,?,-15.2,-32.8%,22.8%,i
CCOC(=O)N1CCN(S(=O)(=O)c2ccc(OCC(=O)OC)c(Cl)c2)CC1,i,-91.3*,6.1%,-0.4%,i
C=CCOCCN(C)C1=NS(=O)(=O)c2cc([N+](=O)[O-])ccc21,i,?,9.2µM*,?,?
